Values joined by “and” are separate entries in the source; they are usually repeats but may differ in a detail not shown here. Identical values can stand only once. Records with an inconclusive call do not appear. Active and inactive are the calls of the source. Unless noted, calls come from the whole dose curve; as a rule, active = well fitted curve in the direction sought with a large enough effect; inconclusive = small, poorly fitted or top-dose-only effect, or another doubt; inactive = no such curve, though single readings can be large; an effect the other way counts as inactive or inconclusive.
What was measured:
[1] = Confirmation and Secondary Assay for Modulators of Hemoglobin Beta Chain Splicing at IVS2 654 locus (AID 910); note: % of control where 0% means no effect
Procedure, shortened: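 HeLa cells stably carrying EGFP interrupted by mutant beta-globin IVS2-654 intron (CMV-driven) were treated with compound for 2 days at 37C; corrected splicing was scored as total peak GFP intensity per well (488 nm excitation, 500-520 nm emission).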

[2] = qHTS Assay for Identification of Small Molecule Agonists for Hypoxia Response Element Signaling Pathway (AID 914; active = well fitted activation curve with a large enough effect in the signal ratio, with a control signal flat, not every such curve was filed as active; the % refers to the signal ratio; note: % of control where 0% means no effect); settings: ME-180 (cervical carcinoma) HRE-bla reporter, beta-lactamase ratio, CoCl2, 17 h; stronger effect = higher value
Procedure, shortened: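 HRE-bla ME-180 cells with beta-lactamase reporter under hypoxia response element, compounds with EC50 CoCl2 for 17 hours at 37 C. CCF4 substrate, 460nm/530nm emission ratio gave %Activity; AC50 from titration series.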

[3] = Confirmation and Secondary Assay for Modulators of Hemoglobin Beta Chain Splicing at IVS2 705 locus (AID 930);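 note: HeLa cells stably expressing the EGFP-705 splicing reporter; GFP fluorescence per well restored by corrected splicing of the IVS2-705 intron in EGFP; series mostly up to about 46 µM; % of control where 0% means no effect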
Procedure, shortened: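 HeLa cells stably carrying EGFP interrupted by mutant beta-globin intron 2 (IVS2-705) treated 2 days at 37C with compound; 500 nM antisense PNA as control. Correct splicing read as total peak GFP intensity per well by laser-scanning cytometry.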

[4] = target: Muscarinic acetylcholine receptor M1 (Rattus norvegicus) (UniProt P08482); assay: qHTS Assay for Antagonists of Acetylcholine Muscarinic M1 Receptor: Kinetic Measurement of Intracellular Calcium Response (AID 943); note: nearly all actives have a fitted effect of over 75% in size; note: potency is the fitted concentration of half-maximal effect
Procedure, shortened: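 CHO cells expressing rat M1 receptor, Fluo-4 loaded, preincubated 10 min with compound, then stimulated with EC80 carbachol (100 nM final). Kinetic calcium fluorescence over 4 min; response taken as peak over basal signal.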

[5] = target: Muscarinic acetylcholine receptor M1 (Rattus norvegicus) (UniProt P08482); assay: qHTS Assay for Antagonists of Acetylcholine Muscarinic M1 Receptor: Measurement of IP-One Response (AID 944); note: nearly all actives have a fitted effect of over 75% in size; note: potency is the fitted concentration of half-maximal effect
Procedure, shortened: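 CHO cells stably expressing rat M1, pretreated 10 min with compound, then stimulated 30 min with carbachol at EC80 (200 nM) in LiCl-containing buffer pH 7.4; IP1 accumulation read by HTRF competition (665/620 nm).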

[6] = target: Pyruvate kinase (Leishmania mexicana) (UniProt Q27686); assay: qHTS Validation Assay for Inhibitors of Leishmania Mexicana Pyruvate Kinase (AID 945); note: potency is the fitted concentration of half-maximal effect
Procedure, shortened: (§1)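 Eight-point qHTS titrations in triplicate, data normalized to DMSO neutral control. Reaction: 0.2 nM LmPYK E451W mutant, 0.5 mM PEP, 0.1 mM ADP, 7 mM MgCl2, pH 7.2, one hour at room temperature; luminescent ATP detection.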

[7] = target: Pyruvate kinase PKM (Homo sapiens) (UniProt P14618); assay: qHTS Assay for Activators of Human Muscle Pyruvate Kinase (AID 954; active = well fitted curve in the direction sought with a large enough effect, not every such curve was filed as active;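 note: 0% = uninhibited enzyme and -100% = no enzyme or full thiadiazolimine inhibition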)
Procedure, shortened: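 Enzyme was run at intermediate activity so both inhibitors and activators could be detected. ATP formed from ADP and PEP by 0.1 nM human PKM2 during a 1 h room-temperature incubation was quantified by coupled luciferase luminescence.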

[8] = qHTS Assay for Identification of Small Molecule Agonists for Thrombopoietin (TPO) Signaling Pathway (AID 917); note: % is set by controls: 0 for no effect and ±100 for the full control effect
Procedure, shortened: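 Murine Ba/F3 cells expressing human TPO receptor and GPIIb-promoter luciferase, IL-3-starved overnight, given compound plus TPO at 26 pM (EC50). After 24 h at 37 C, 5% CO2, luminescence read.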

[9] = qHTS Assay for Identification of Small Molecule Antagonists for Thrombopoietin (TPO) Signaling Pathway (AID 918); settings: TPO-dependent cell signaling reporter, antagonist mode; note: potency is the fitted concentration of half-maximal effect; nearly all actives have a fitted effect of over 60% in size
Procedure, shortened: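 Murine Ba/F3 cells expressing human TPO receptor and a Glycoprotein IIb promoter-luciferase reporter, IL-3-starved overnight, treated with compound plus TPO at EC50 (26 pM final). After 24 h at 37 C, luminescence read to detect inhibitors.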

[10] = Cell Viability - LYMP2-001 (AID 921);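 note: series mostly up to about 92 µM; 0% = DMSO only and full inhibition = tetraoctylammonium bromide control wells; nearly all actives have a fitted effect of over 70% in size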
Procedure, shortened: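 Human lymphoblastoid LYMP2-001 cells, 2500 per well, in complete medium, treated 24 h at 37 C. Viability from cellular ATP by CellTiter-Glo luminescence; AC50 from Hill-equation fits of qHTS concentration-response.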

[11] = MultiTox-Fluor Cytotoxicity Assay - LYMP1-001 - Dead Cells (AID 946);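 note: 0% = DMSO and 100% = tetraoctylammonium bromide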
Procedure, shortened: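 In this qHTS, 15 uM tetraoctylammonium bromide defined 100% and DMSO defined basal activity. Lymphoblastoid cells (LYMP1-001, 2500 per well) received compound for 16 hr at 37 C before a fluorogenic dead-cell substrate readout at 485/520 nm.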

[12] = MultiTox-Fluor Cytotoxicity Assay - LYMP1-001 - Live Cells (AID 947);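 note: 0% = DMSO only and full inhibition = tetraoctylammonium bromide control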
[13] = Cell Viability - LYMP1-002 - Assay at 16 hr (AID 948);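 note: 0% = DMSO alone and full effect = 92 µM tetraoctylammonium bromide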
Procedure, shortened: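 LYMP1-002 human lymphoblastoid cells, 2500/well, were treated with compounds for 16 hr at 37 C in complete medium. Viability was read as intracellular ATP by CellTiter-Glo luminescence, and AC50 was derived from a Hill fit to concentration-response data.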

[14] = MultiTox-Fluor Cytotoxicity Assay - LYMP1-002 - Live Cells (AID 955);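 note: cells exposed to compound for 16 hours; % is set by controls: 0 for no effect and ±100 for the full control effect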
Procedure, shortened: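 Human lymphoblastoid LYMP1-002 cells, 2500/well, treated 16 h at 37 C in complete medium. Live-cell protease activity via GF-AFC fluorescence (Ex/Em 405/510) after 60 min reagent incubation; AC50 from Hill fits.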

[15] = MultiTox-Fluor Cytotoxicity Assay - LYMP1-002 - Dead Cells (AID 960);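 note: cells exposed to compound for 16 h at 37 °C; 0% = DMSO and 100% = tetraoctylammonium bromide; nearly all actives have a fitted effect of over 60% in size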
Procedure, shortened: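 Human lymphoblastoid LYMP1-002 cells, 2500/well, treated 16 h at 37 C; dead-cell protease cleavage of bis-AAF-R110 read by fluorescence (485/520); normalized to DMSO and 15 uM tetraoctylammonium bromide; AC50 from Hill fit.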

[16] = MultiTox-Fluor Cytotoxicity Assay - LYMP1-003 - Dead Cells (AID 961);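 note: cells exposed to compound for 16 h at 37 °C; 0% = DMSO and 100% = tetraoctylammonium bromide; nearly all actives have a fitted effect of over 70% in size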
Procedure, shortened: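 Acute toxicity is scored as increased dead-cell protease activity in human lymphoblastoid LYMP1-003 cells after 16 h compound exposure in complete culture medium. Activity is normalized to DMSO basal and 15 uM tetraoctylammonium bromide as full response.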

[17] = MultiTox-Fluor Cytotoxicity Assay - LYMP1-003 - Live Cells (AID 962);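 note: cells exposed to compound for 16 hours at 37 °C; 0% = DMSO only and full loss = 92 µM tetraoctylammonium bromide; cytotoxic hits lower the live-cell protease signal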
Procedure, shortened: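 LYMP1-003 lymphoblastoid cells, 2500/well in complete medium, treated 16 h at 37 C; live-cell protease cleavage of GF-AFC read by fluorescence (Ex/Em 405/510) after 60 min reagent; AC50 from Hill fits of concentration-response.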

[18] = Cell Viability - LYMP1-003 - Assay at 24 hr (AID 963);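 note: plate controls were DMSO only for no effect and tetraoctylammonium bromide positive control for full effect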
Procedure, shortened: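 Human lymphoblastoid LYMP1-003 cells, 2500/well, treated 24 h at 37 C in complete medium. Viability read as intracellular ATP by CellTiter-Glo luminescence after 30 min at room temperature; AC50 from Hill-equation fits of qHTS concentration-response.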

[19] = target: Pyruvate kinase PKM (Homo sapiens) (UniProt P14618); assay: qHTS Assay for Inhibitors of Human Muscle Pyruvate Kinase (AID 958); settings: purified human PKM enzyme activity
Procedure, shortened: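 Luminescence from a luciferase ATP-detection/stop reagent reported PKM2 activity. Reactions contained 0.1 nM purified human enzyme, 0.5 mM PEP, 0.1 mM ADP and 7 mM MgCl2 at pH 7.2, run 1 h at RT.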

[20] = target: Pyruvate kinase (Leishmania mexicana) (UniProt Q27686); assay: qHTS Validation Assay for Activators of Leishmania Mexicana Pyruvate Kinase (AID 959)
Procedure, shortened: as §1

Pyruvate kinase (Leishmania mexicana), sequence (Q27686 2-499 E452W): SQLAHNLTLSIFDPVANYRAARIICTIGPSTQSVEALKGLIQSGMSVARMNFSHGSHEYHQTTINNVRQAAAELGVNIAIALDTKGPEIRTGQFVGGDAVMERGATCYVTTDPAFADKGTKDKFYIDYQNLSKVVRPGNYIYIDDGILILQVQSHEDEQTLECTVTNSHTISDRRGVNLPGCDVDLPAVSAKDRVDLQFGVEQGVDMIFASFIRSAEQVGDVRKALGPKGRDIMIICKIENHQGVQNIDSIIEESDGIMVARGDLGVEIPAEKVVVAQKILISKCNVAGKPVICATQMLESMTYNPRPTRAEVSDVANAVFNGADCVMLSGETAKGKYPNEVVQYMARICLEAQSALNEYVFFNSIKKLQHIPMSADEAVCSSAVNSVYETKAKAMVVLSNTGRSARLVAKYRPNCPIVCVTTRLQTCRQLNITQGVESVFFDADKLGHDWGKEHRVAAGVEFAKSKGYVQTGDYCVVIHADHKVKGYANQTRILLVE
Pyruvate kinase PKM (Homo sapiens), sequence (P14618 whole entry, looked up): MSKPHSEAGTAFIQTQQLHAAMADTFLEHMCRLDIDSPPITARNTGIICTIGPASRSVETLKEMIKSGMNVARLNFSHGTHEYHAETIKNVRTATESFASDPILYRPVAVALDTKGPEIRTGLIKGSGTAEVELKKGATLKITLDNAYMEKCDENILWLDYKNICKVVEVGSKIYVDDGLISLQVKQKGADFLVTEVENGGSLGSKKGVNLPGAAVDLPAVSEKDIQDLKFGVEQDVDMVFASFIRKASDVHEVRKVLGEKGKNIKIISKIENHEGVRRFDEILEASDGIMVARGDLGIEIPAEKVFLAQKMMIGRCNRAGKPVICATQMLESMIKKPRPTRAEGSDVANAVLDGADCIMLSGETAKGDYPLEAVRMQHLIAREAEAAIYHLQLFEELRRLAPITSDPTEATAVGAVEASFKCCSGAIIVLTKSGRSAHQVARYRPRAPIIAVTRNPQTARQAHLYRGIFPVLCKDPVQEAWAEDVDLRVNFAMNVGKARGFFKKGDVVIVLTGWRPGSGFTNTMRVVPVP
Muscarinic acetylcholine receptor M1 (Rattus norvegicus), sequence (P08482 whole entry, looked up): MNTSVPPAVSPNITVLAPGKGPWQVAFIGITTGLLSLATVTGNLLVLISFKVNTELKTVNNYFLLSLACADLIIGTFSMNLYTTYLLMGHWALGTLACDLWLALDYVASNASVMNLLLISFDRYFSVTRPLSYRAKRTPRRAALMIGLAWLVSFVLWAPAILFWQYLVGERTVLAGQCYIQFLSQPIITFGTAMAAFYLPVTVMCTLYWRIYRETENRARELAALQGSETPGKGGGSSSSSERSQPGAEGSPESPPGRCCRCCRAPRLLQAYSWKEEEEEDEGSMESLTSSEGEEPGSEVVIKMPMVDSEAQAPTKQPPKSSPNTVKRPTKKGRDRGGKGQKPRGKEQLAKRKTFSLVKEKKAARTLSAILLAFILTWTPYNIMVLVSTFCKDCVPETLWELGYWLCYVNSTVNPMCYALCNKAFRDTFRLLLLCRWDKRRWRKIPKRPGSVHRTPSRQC

CN(C)CCCN1c2ccccc2Sc2ccc(C(F)(F)F)cc21
active: Potency [4] 158 nM | Potency [5] 1 µM
inactive: outcome [1] | activation [2] 12.9% | outcome [3] | Potency [6] | outcome [7]

CCO/C([O-])=N/c1c[n+](N2CCOCC2)no1
inactive: outcome [1] | outcome [8] | outcome [3] | Potency [4] | Potency [6] | outcome [7]

O=C(O)CN(CCN(CC(=O)O)CC(=O)O)CCN(CC(=O)O)CC(=O)O
inactive: outcome [8] | Potency [4] | Potency [5] | Potency [6] | outcome [7]

CCCNC(C)C(=O)Nc1ccccc1C (stereo unspecified)
inactive: outcome [1] | outcome [3]

O=C(O)CP(=O)(O)O
inactive: activation [2] 5.52% and -2.23% | outcome [8] | Potency [4] | Potency [5] | Potency [6] | outcome [7]

CC(N=C(NC#N)Nc1ccncc1)C(C)(C)C (stereo unspecified)
inactive: outcome [1] | outcome [3]

CC(C)(Oc1ccc(CCNC(=O)c2ccc(Cl)cc2)cc1)C(=O)O
inactive: outcome [1] | outcome [3]

O=C(O)CN(CCOCCOCCN(CC(=O)O)CC(=O)O)CC(=O)O
inactive: outcome [8] | Potency [4] | Potency [5] | Potency [6] | outcome [7]

CC(C)(C)NCC(O)c1cc(O)cc(O)c1 (stereo unspecified)
inactive: outcome [1] | outcome [3]

N[C@@H](COP(=O)(O)O)C(=O)O
inactive: outcome [8] | Potency [4] | Potency [5] | Potency [6] | outcome [7]

c1ccc2c(c1)CCCC2C1=NCCN1 (stereo unspecified)
inactive: outcome [1] | outcome [3]

CNCCCN1c2ccccc2CCc2ccccc21
active: Potency [9] 12.6 µM
inactive: outcome [1] | outcome [3] | Potency [6] | outcome [7]

Cc1ccc(=O)n(-c2ccccc2)c1
inactive: outcome [8] | Potency [4] | Potency [5] | Potency [6] | outcome [7]

Nc1c2c(nc3ccccc13)CCCC2O (stereo unspecified)
inactive: outcome [1] | outcome [3]

OCCN1CCN(CCCN2c3ccccc3C=Cc3ccccc32)CC1
active: Potency [4] 3.16 µM and 3.55 µM | Potency [5] 3.55 µM and 4.47 µM
inactive: outcome [8] | Potency [6] | outcome [7]

C=CCc1ccccc1OCC(O)CNC(C)C (stereo unspecified)
inactive: outcome [1] | outcome [3]

COCCc1ccc(OCC(O)CNC(C)C)cc1 (stereo unspecified)
inactive: outcome [1] | outcome [3]

CC(=O)OC(C)C[N+](C)(C)C (stereo unspecified)
inactive: outcome [1] | outcome [3]

O=c1[nH]c(=O)n([C@H]2C[C@H](O)[C@@H](CO)O2)cc1Br
inactive: outcome [8] | outcome [10] | Potency [4] | Potency [6] | outcome [11] | outcome [12] | outcome [13] | outcome [7] | outcome [14] | Potency [15] | Potency [16] | outcome [17] | outcome [18]

CCCCNC(=O)NS(=O)(=O)c1ccc(C)cc1
inactive: outcome [1] | outcome [10] | outcome [3] | Potency [5] | Potency [6] | outcome [11] | outcome [12] | outcome [13] | outcome [7] | outcome [14] | Potency [15] | Potency [16] | outcome [17] | outcome [18]

CN(C)CCCN1c2ccccc2Sc2ccccc21
inactive: outcome [1] | outcome [3] | Potency [6] | outcome [7]

CCCN(CCC)C(=O)C(CCC(=O)O)NC(=O)c1ccccc1 (stereo unspecified)
inactive: outcome [1] | outcome [3]

Nc1ncn([C@@H]2O[C@H](CO)[C@@H](O)[C@H]2O)c(=O)n1
active: Potency [9] 3.16 µM
inactive: outcome [1] | outcome [3] | Potency [5] | Potency [6] | outcome [7]

COC(=O)C1=C(C)NC(C)=C(C(=O)OCCN(C)Cc2ccccc2)C1c1cccc([N+](=O)[O-])c1 (stereo unspecified)
inactive: outcome [1] | outcome [3]

Cc1nc2sccn2c(=O)c1CCN1CCC(=C(c2ccc(F)cc2)c2ccc(F)cc2)CC1
inactive: outcome [8] | Potency [6] | outcome [7]
active: Potency [4] 3160 nM | Potency [5] 15.8 µM

CC(C)COCC(CN(Cc1ccccc1)c1ccccc1)N1CCCC1 (stereo unspecified)
inactive: outcome [1] | outcome [3]

CC(C)NCC(O)c1cc(O)cc(O)c1 (stereo unspecified)
inactive: outcome [1] | outcome [3]

CCc1cccc(N(C)C(N)=Nc2cccc3ccccc23)c1
inactive: activation [2] -13% | Potency [6] | outcome [7]

OC(CCN1CCCCC1)(c1ccccc1)C1CCCCC1 (stereo unspecified)
inactive: outcome [1] | outcome [3]

Fc1ccc(C(c2ccc(F)cc2)N2CCN(C/C=C/c3ccccc3)CC2)cc1
inactive: outcome [1] | outcome [3]

CCCCCN(CCCCC)C(=O)C(CCC(=O)O)NC(=O)c1ccc(Cl)c(Cl)c1 (stereo unspecified)
inactive: outcome [1] | outcome [3]

COCCCC/C(=N\OCCN)c1ccc(C(F)(F)F)cc1
inactive: activation [2] 24.7%

CC(=O)OCC1=C(C(=O)O)N2C(=O)[C@@H](NC(=O)Cc3cccs3)[C@H]2SC1
inactive: activation [2] -3.15%

O=C(CCNNC(=O)c1ccncc1)NCc1ccccc1
inactive: outcome [8] | Potency [4] | Potency [5] | Potency [6] | outcome [7]

C[n+]1cc2c3c(ccc2c2ccc4cc5c(cc4c21)OCO5)OCO3
inactive: outcome [1] | outcome [3] | outcome [7] | outcome [20]
active: Potency [9] 1 µM | Potency [5] 12.6 µM | Potency [6] 10 µM | Potency [19] 10 µM

Cc1nc2ccccn2c(=O)c1CCN1CCC(C(=O)c2ccc(F)cc2)CC1
active: Potency [5] 8.91 µM
inactive: outcome [1] | outcome [3] | Potency [6] | outcome [7]

Cc1ccc(/C(=C\CN2CCCC2)c2ccccn2)cc1
inactive: outcome [1] | outcome [3]

CCCCOCCOCCOCc1cc2c(cc1CCC)OCO2
inactive: outcome [11] | outcome [12] | outcome [14] | outcome [18]

NC(=Nc1ccccc1)Nc1ccccc1
inactive: outcome [11] | outcome [12] | outcome [14] | outcome [18]
